# FGF22 binding – FGF22 (human) thermal shift binding. Q9HCT0. recombinant FGF22 thermal shift, SYPRO orange fluorescence; percent of sucrose octasulfate shift, DMSO zero. AID 651658. activity (Tm shift, normalised), % at 9.99 µM. hit rate 1.5% among 340,000;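 active means mean Tm shift, scaled 0 neutral to 100 positive control, at about 1.3% or above, every replicate too, limit read from the data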
# Target sequence (Q9HCT0 whole entry, looked up): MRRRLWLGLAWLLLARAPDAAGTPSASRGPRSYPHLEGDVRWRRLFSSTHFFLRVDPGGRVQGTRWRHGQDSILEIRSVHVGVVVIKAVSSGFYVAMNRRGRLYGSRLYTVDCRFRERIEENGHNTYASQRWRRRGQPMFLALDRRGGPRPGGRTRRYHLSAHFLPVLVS
# CASP6 VEID inh – inhibitors of human caspase-6; hit rate 0.53% among 350,000; inhibition, % at 12.5 µM; AID 686996; purified caspase-6, Z-VEID-R110 cleavage fluorescence;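 active means mean inhibition across replicates at least about 35%, with every replicate also reaching that limit, limit read from the data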;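 further: 0% = median of neutral control wells and 100% = no fluorescence left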
# SIRT5 inh – inhibitors of human sirtuin-5 desuccinylase. inhibition, % at 15 µM. Purified SirT5, succinyl-peptide AMC, trypsin-coupled fluorescence. hit rate 1.1% among 330,000. AID 652115; in the data active means inhibition above about 15%
# Target sequence (Q9NXA8 whole entry, looked up): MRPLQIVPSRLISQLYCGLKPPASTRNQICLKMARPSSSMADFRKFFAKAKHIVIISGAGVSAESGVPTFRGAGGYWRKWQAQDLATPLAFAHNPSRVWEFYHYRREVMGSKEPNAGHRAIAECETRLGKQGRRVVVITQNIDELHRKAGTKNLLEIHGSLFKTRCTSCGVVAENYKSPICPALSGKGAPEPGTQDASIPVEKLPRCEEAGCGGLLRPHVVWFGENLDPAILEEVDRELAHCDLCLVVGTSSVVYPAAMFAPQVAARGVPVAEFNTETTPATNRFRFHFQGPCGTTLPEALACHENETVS
# ERAP1 HTS inh – blocks human ERAP1 aminopeptidase activity; inhibition, % at 10.7 µM; hit rate 0.15% among 340,000; Q9NZ08; recombinant ERAP1, Leu-AMC fluorescence, 60 min; AID 652197;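 active means mean replicate inhibition of at least 30%, or all replicates individually reaching that 30% level; inactive means mean below 30% and not every replicate reaching it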;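 further: 0% = neutral control wells and 100% = L-leucinethiol positive control wells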
# Numbers without * were called inactive; x = not tested or not shown. Hits are enriched below; roughly 3.1% of the tested compounds scored in any of these assays.
SMILES,FGF22 binding,CASP6 VEID inh,SIRT5 inh,ERAP1 HTS inh
CS(=O)(=O)N(Cc1ccco1)Cc1ccccc1Cl,x,3,0,1
COc1ccccc1-c1ccc2c(c1)O[C@@H](CN(C)S(=O)(=O)c1ccc(F)cc1)[C@@H](C)CN([C@@H](C)CO)S2(=O)=O,0,0,23*,-4
COc1ccc(S(=O)(=O)Nc2ccc3c(c2)CC(=O)N([C@@H](C)CO)C[C@@H](C)[C@H](CN(C)S(=O)(=O)c2ccc(C)cc2)O3)cc1,0,x,19*,2
C[C@@H]1CCCCO[C@H](CN(C)Cc2ccncc2)[C@H](C)CN([C@@H](C)CO)C(=O)c2cc(NC(=O)C3CCCCC3)ccc2O1,0,3,2,2
COc1cccc(CNc2nc3cc(-c4ccccc4)sc3c(=O)n2C)c1OC,0,-1,1,0
COC(=O)C1=C(C)N(Cc2cccc(C(F)(F)F)c2)C(=NCc2ccc(OC)cc2)NC1c1ccccc1C(F)(F)F (stereo not given),0,2,15*,0
C[C@H](CO)N1C[C@H](C)[C@@H](CN(C)S(=O)(=O)c2cn(C)cn2)OCCCC[C@H](C)Oc2ccc(NS(C)(=O)=O)cc2C1=O,0,-3,6,0
CC(=O)Nc1ccc(NC(=O)COC(=O)c2ccc([N+](=O)[O-])o2)cc1,0,54*,-1,4
NS(=O)(=O)c1ccc(NC(=O)COC(=O)COc2ccc(Cl)cc2)cc1,43*,3,-5,0
CCn1nc(NC(C)=O)c2cc3cccc(C)c3nc21,0,-3,-3,75*
C[C@@H]1CCCCO[C@H](CN(C)C(=O)NC2CCCCC2)[C@@H](C)CN([C@H](C)CO)C(=O)c2cc(NC(=O)CCCN(C)C)ccc2O1,0,1,4,-1
CC(C)c1ccc(NC2CCCN(C(=O)CC3CCCC3)C2)cc1 (stereo not given),0,0,34*,-3
CCC(=O)N(C)C[C@@H]1Oc2cc(C#CC3CCCCC3)ccc2S(=O)(=O)N([C@@H](C)CO)C[C@@H]1C,-1,1,3,-2
CCS(=O)(=O)N1CC2(C1)[C@@H](c1ccccc1)[C@@H](CO)N2C(=O)C1CCCC1,x,0,-5,2
O=C1c2ccccc2CCc2ccc(Br)cc21,0,3,x,0
C[C@H]1CN([C@@H](C)CO)C(=O)c2cc(NC(=O)Nc3ccc(F)cc3)ccc2O[C@@H]1CN(C)Cc1ccc(Oc2ccccc2)cc1,0,1,-9,0
NS(=O)(=O)c1ccc(N/C=C/C(=O)c2ccc(Br)cc2)cc1,0,-4,-1,1
COCCOC(=O)N1C(=O)[C@@]2(c3cc(C#Cc4ccc(OC)cc4)ccc31)[C@H](c1ccccc1OCCO)N1[C@H](c3ccccc3)[C@H](c3ccccc3)OC(=O)[C@H]1[C@@H]2C(=O)NC[C@H](O)c1ccccc1,0,0,-6,1
Cc1ccc(S(=O)(=O)Nc2ccc3c(c2)C(=O)N([C@@H](C)CO)C[C@@H](C)[C@H](CN(C)C)O3)cc1,0,-5,8,2
COc1ccc(OCCNC2CCCC2)cc1,0,-2,-1,1
Cc1noc(C)c1NC(=O)Nc1ccc2c(c1)C(=O)N(C)[C@@H]1CC[C@H](CC(=O)N(C)C)O[C@H]1CO2,0,1,2,-2
Cc1cccc(N/C(N)=N/c2nc(C)cc(=O)[nH]2)c1,43*,-2,-6,-8
Cc1ccc(OCc2nc(-c3ccccn3)no2)cc1,0,1,16*,-1
COc1ccc2c3c([nH]c2c1)[C@@H](CO)N(C(=O)C1CCC1)CC31CCN(C(=O)c2ccncc2)CC1,0,x,0,x
C[C@@H]1CN([C@@H](C)CO)S(=O)(=O)c2ccc(C#Cc3ccccc3)cc2O[C@@H]1CN(C)S(=O)(=O)c1cn(C)cn1,1,0,-3,3
SMILES,FGF22 binding,CASP6 VEID inh,SIRT5 inh,ERAP1 HTS inh
CCOc1cccc(=O)c2c(C)n(-c3ccc(C(=O)O)cc3)c(C)c12,0,33,29*,2
CCOC(=O)CC1C(=O)NCCN1C(=O)c1ccc(C)cc1 (stereo not given),0,-4,-1,-2
CCOC(=O)N1CCN(C(=O)C2CCN(C(=O)c3ccccc3C)CC2)CC1,1.4*,-2,-2,28
CCCNC(=O)N(C)C[C@H]1Oc2cc(C#CC(C)C)ccc2S(=O)(=O)N([C@H](C)CO)C[C@@H]1C,0,-1,19*,-4
CC(C)(O)c1cn([C@@H]2C[C@@H]3O[C@H](CO)CC[C@@H]3O[C@@H]2CCc2ccc(-c3cccnc3)cc2)nn1,0,-4,1,1
C[C@H]1CN([C@@H](C)CO)C(=O)c2ccccc2-c2ccccc2CO[C@H]1CN(C)S(=O)(=O)c1ccsc1,0,1,-4,0
O=C(CC(C(=O)O)c1ccc(Cl)cc1)c1ccc(Br)cc1 (stereo not given),0,4,17*,-2
CCCCC(=O)Nc1nnc(CCOC)s1,43*,-1,4,-4
Cc1ccc(S[C@]2(C(=O)NC(C)C)CC(=O)N(C3CCCCC3)[C@@H]2c2ccc(CO)cc2I)cc1,-1,1,7,0
O=C(CN(c1ccc(F)cc1)S(=O)(=O)c1ccccc1)Nc1ccccc1C(=O)O,43*,2,1,-5
C[C@H](CO)N1C[C@H](C)[C@H](CN(C)Cc2ccncc2)OCCCC[C@H](C)Oc2ccc(NC(=O)c3ccncc3)cc2C1=O,0,-2,5,3
COc1cc(/C=C(/C#N)C(=O)Nc2cc(C(F)(F)F)ccc2Cl)ccc1OCC(=O)Nc1cccc(C(F)(F)F)c1,0,0,16*,0
CNc1ccc(C(=O)c2ccccc2C(=O)O)cc1[N+](=O)[O-],0,0,3,-1
CC[C@@]1(C(=O)OC)N[C@H](CN(C)C(=O)c2ccc(C)cc2)[C@@H]2C(=O)N(C)C(=O)[C@@H]21,44*,-2,x,-2
CC(=O)N1CC(=O)N2[C@@H](CO)[C@H](c3ccc(-c4cccc(C(=O)N(C)C)c4)cc3)[C@@H]2C1,x,1,-1,-2
CCOC(=O)c1c(NC(=O)/C=C/c2ccc(C)o2)sc(C)c1C,0,-1,-3,-4
C[C@H]1CCCCO[C@H](CN(C)S(=O)(=O)c2ccc(Cl)cc2)[C@@H](C)CN([C@@H](C)CO)C(=O)c2cc(NS(=O)(=O)c3ccccc3)ccc2O1,-1,0,28*,2
COc1ccc(C(=O)OCC(=O)N2C(C)CCCC2C)cc1[N+](=O)[O-] (stereo not given),43*,-2,5,8
CC[C@H]1C/C=C\Cc2ccccc2[C@@H](C(=O)C[C@@H](O)CC(C)=O)OC1=O,0,-1,18*,8
Cc1ccc(Nc2ccc(N)cc2S(=O)(=O)O)cc1,-1,62*,56*,17
CCN(CCCNC(=O)C1CCC(=O)N1Cc1ccc(C)cc1)c1cccc(C)c1 (stereo not given),x,2,17*,2
O=C(O)c1ccccc1NS(=O)(=O)c1ccc(NN=Cc2ccccc2F)c([N+](=O)[O-])c1,0,41*,17*,-13
Cc1ccc2c(C)c(C(=O)NCc3ccc(S(N)(=O)=O)cc3)oc2c1C,43*,2,0,1
CN1C(=O)c2cc(NC(=O)Nc3ccc(F)cc3)ccc2OC[C@H]2O[C@H](CC(=O)NC3CCC3)CC[C@@H]21,0,2,0,-3
O=C(NCCC1=CCCCC1)Nc1ccc2nsnc2c1,43*,4,0,-1
O=C(CSc1n[nH]c(=O)[nH]c1=O)c1ccc([N+](=O)[O-])cc1,0,-3,9,-2
COc1cccc(NC(=O)N2C[C@@H](O)COC[C@H]3O[C@@H](CC(=O)NC4Cc5ccccc5C4)CC[C@@H]32)c1,0,1,0,-1
COc1ccc2c3c([nH]c2c1)[C@@H](CO)N(CC1CCOCC1)CC31CN(CC2CCOCC2)C1,0,x,x,x
